Experimental data as given in PubChem BioAssay (NCI).
About 79,000 compounds went through this panel and 15% of them were active in at least one assay; those are over-represented in the sample as a whole. A number with no mark means an inactive call. The source made the active and inactive calls. Rule as the data show it: active = growth inhibition above about 70%; inactive = the rest.

What was measured:
[1] = NCI Yeast Anticancer Drug Screen. Data for the wt1 strain (AID 149);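 also: 0% = growth of vehicle-treated wt1 cultures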; settings: S. cerevisiae wt1 strain (SPY 50644) growth inhibition, stronger effect = higher value
Procedure, shortened: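 Compounds are added to wt1 yeast cultures. Growth is then measured. Inhibition is expressed relative to vehicle-treated controls.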

[2] = NCI Yeast Anticancer Drug Screen. Data for the rad50EPP+ strain (AID 151);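 also: 0% = growth of vehicle-treated control cultures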; settings: S. cerevisiae rad50 mutant strain, stronger effect = higher value
Procedure, shortened: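 Vehicle-normalised growth inhibition; rad50EPP+ yeast strain, altered in DNA damage repair, compound-treated.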

[3] = NCI Yeast Anticancer Drug Screen. Data for the mgt1 strain (AID 153); settings: S. cerevisiae mgt1 mutant growth inhibition, stronger effect = higher value
Procedure, shortened: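 Vehicle-normalized growth inhibition is determined in mgt1 yeast, a strain selected for a defined alteration in DNA repair or cell cycle control.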

[4] = NCI Yeast Anticancer Drug Screen. Data for the rad50 strain (AID 155);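 also: 0% = growth of vehicle-only cultures of the same strain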; settings: S. cerevisiae rad50 strain growth inhibition, stronger effect = higher value
Procedure, shortened: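 Inhibition values express reduced yeast growth in compound-treated cultures relative to vehicle-treated controls.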

[5] = NCI Yeast Anticancer Drug Screen. Data for the mec2-1 strain (AID 157); settings: S. cerevisiae mec2-1 strain, stronger effect = higher value
Procedure, shortened: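 Mutant yeast (mec2-1) grown with compound; growth inhibition relative to vehicle control reported.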

[6] = NCI Yeast Anticancer Drug Screen. Data for the rad14 strain (AID 159);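 also: 0% = growth of vehicle-treated control cultures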; settings: S. cerevisiae rad14 strain growth inhibition, stronger effect = higher value
Procedure, shortened: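 A mutant yeast strain defective in DNA damage repair is treated with compound; inhibition of its growth is scored against untreated, vehicle-exposed cultures.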

[7] = NCI Yeast Anticancer Drug Screen. Data for the sgs1 mgt1 strain (AID 161);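 also: 0% = growth of cultures given vehicle only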; settings: S. cerevisiae sgs1 mgt1 strain, stronger effect = higher value
Procedure, shortened: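 This yeast growth screen uses a strain with defined DNA-repair lesions; compound-treated growth is compared with vehicle-treated growth.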

[8] = NCI Yeast Anticancer Drug Screen. Data for the CLN2oe strain (AID 163);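 also: 0% = growth of vehicle-only control cultures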; settings: S. cerevisiae CLN2oe strain, stronger effect = higher value
Procedure, shortened: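 Compounds are applied to yeast harbouring a defined cell-cycle control change; reduced growth compared with vehicle-treated controls gives the value.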

[9] = NCI Yeast Anticancer Drug Screen. Data for the cln2 rad14 strain (AID 165);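 also: 0% = growth equal to vehicle treated cultures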; settings: S. cerevisiae cln2 rad14 strain, stronger effect = higher value
Procedure, shortened: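 Readout is yeast growth inhibition versus vehicle-treated controls, using a strain with cln2 and rad14 alterations exposed to compound.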

[10] = NCI Yeast Anticancer Drug Screen. Data for the bub3 strain (AID 167); settings: S. cerevisiae bub3 mutant strain, stronger effect = higher value
Procedure, shortened: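 Steps: expose the mutant yeast strain to compound; grow alongside vehicle-treated cultures; measure growth; express inhibition against the vehicle cultures.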

[11] = NCI Yeast Anticancer Drug Screen. Data for the wt2 strain (AID 169);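 also: 0% = growth of vehicle-treated yeast cultures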; settings: S. cerevisiae wt2 strain growth inhibition, stronger effect = higher value
Procedure, shortened: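 Against vehicle-treated controls, the growth of yeast exposed to each compound was compared, and the inhibition was recorded.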

[12] = NCI Yeast Anticancer Drug Screen. Data for the mlh1 strain (AID 171);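 also: 0% = growth of vehicle-treated control cultures of the same strain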; settings: S. cerevisiae mlh1 strain growth inhibition, stronger effect = higher value
Procedure, shortened: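 Measured: yeast growth. Reference: vehicle-treated controls. Organism: strain with a defined alteration affecting DNA damage repair or cell cycle control, treated with compound.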

[13] = NCI Yeast Anticancer Drug Screen. Data for the sgs1 strain (AID 173);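 also: 0% = growth of vehicle-only control cultures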; settings: S. cerevisiae sgs1 mutant, stronger effect = higher value
Procedure, shortened: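 Each compound was added to cultures of the altered yeast strain. Growth was recorded, and inhibition was derived by comparison with vehicle controls.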

[14] = NCI Yeast Anticancer Drug Screen. Data for the mlh1 rad18 strain (AID 175); settings: S. cerevisiae mlh1 rad18 strain growth inhibition, stronger effect = higher value
Procedure, shortened: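 Genetically defined yeast (DNA repair-deficient) exposed to compounds; growth inhibition determined relative to vehicle.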

[15] = NCI Yeast Anticancer Drug Screen. Data for the rad18 strain (AID 177); settings: S. cerevisiae rad18 mutant growth inhibition, stronger effect = higher value
Procedure, shortened: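 Vehicle-treated cultures served as the baseline for scoring compound-induced growth inhibition in DNA-repair-mutant yeast.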

[16] = at 5.0 µM (retest, dose inferred, filed as 0.5)
[17] = at 50.0 µM (retest, dose inferred, filed as 5.0)

O=C1C=CC(=O)c2c(O)c(Nc3ccc(OC(F)(F)F)cc3)c(Cl)c(O)c21
growth inhibition ([1]; at 1.2 µM): 23% | growth inhibition ([1]; at 3.7 µM): 22% | growth inhibition ([1]; at 11.0 µM): 26% | growth inhibition ([1]; at 33.0 µM): 50% | growth inhibition ([1]; at 100.0 µM): 94% (active) | growth inhibition ([2]; at 1.2 µM): 2% | growth inhibition ([2]; at 3.7 µM): 8% | growth inhibition ([2]; at 11.0 µM): 21% | growth inhibition ([2]; at 33.0 µM): 70% (active) | growth inhibition ([2]; at 100.0 µM): 93% (active) | growth inhibition ([3]; at 1.2 µM): 9% | growth inhibition ([3]; at 3.7 µM): 16% | growth inhibition ([3]; at 11.0 µM): 16% | growth inhibition ([3]; at 33.0 µM): 50% | growth inhibition ([3]; at 100.0 µM): 94% (active) | growth inhibition ([4]; at 1.2 µM): -16% | growth inhibition ([4]; at 3.7 µM): -15% | growth inhibition [4, 16]: 4% | growth inhibition ([4]; at 11.0 µM): 4% | growth inhibition ([4]; at 33.0 µM): 67% | growth inhibition [4, 17]: 46% | growth inhibition ([4]; at 50.0 µM): 42% | growth inhibition ([4]; at 100.0 µM): 89% (active) | growth inhibition ([5]; at 1.2 µM): -7% | growth inhibition ([5]; at 3.7 µM): -3% | growth inhibition [5, 16]: 9% | growth inhibition ([5]; at 11.0 µM): 8% | growth inhibition ([5]; at 33.0 µM): 78% (active) | growth inhibition [5, 17]: 79% (active) | growth inhibition ([5]; at 50.0 µM): 46.8% | growth inhibition ([5]; at 100.0 µM): 94% (active) | growth inhibition ([6]; at 1.2 µM): 2% | growth inhibition ([6]; at 3.7 µM): 4% | growth inhibition ([6]; at 11.0 µM): 6% | growth inhibition ([6]; at 33.0 µM): 32% | growth inhibition ([6]; at 100.0 µM): 92% (active) | growth inhibition [7, 16]: 35% | growth inhibition [7, 17]: 49% | growth inhibition ([7]; at 50.0 µM): 73% (active) | growth inhibition ([8]; at 1.2 µM): -8% | growth inhibition ([8]; at 3.7 µM): 0% | growth inhibition ([8]; at 11.0 µM): -5% | growth inhibition ([8]; at 33.0 µM): 12% | growth inhibition ([8]; at 100.0 µM): 83% (active) | growth inhibition [9, 16]: 19% | growth inhibition [9, 17]: 32% | growth inhibition ([9]; at 50.0 µM): 37.9% | growth inhibition ([10]; at 1.2 µM): -17% | growth inhibition ([10]; at 3.7 µM): -8% | growth inhibition [10, 16]: 26% | growth inhibition ([10]; at 11.0 µM): 1% | growth inhibition ([10]; at 33.0 µM): 48% | growth inhibition [10, 17]: 65% | growth inhibition ([10]; at 50.0 µM): 82.2% (active) | growth inhibition ([10]; at 100.0 µM): 91% (active) | growth inhibition ([11]; at 1.2 µM): -5% | growth inhibition ([11]; at 3.7 µM): -6% | growth inhibition ([11]; at 11.0 µM): -6% | growth inhibition ([11]; at 33.0 µM): 21% | growth inhibition ([11]; at 100.0 µM): 93% (active) | growth inhibition ([12]; at 1.2 µM): 0% | growth inhibition ([12]; at 3.7 µM): 6% | growth inhibition ([12]; at 11.0 µM): 13% | growth inhibition ([12]; at 33.0 µM): 37% | growth inhibition ([12]; at 100.0 µM): 87% (active) | growth inhibition ([13]; at 1.2 µM): 34% | growth inhibition ([13]; at 3.7 µM): 32% | growth inhibition ([13]; at 11.0 µM): 58% | growth inhibition ([13]; at 33.0 µM): 62% | growth inhibition ([13]; at 100.0 µM): 96% (active) | growth inhibition [14, 16]: 13% | growth inhibition [14, 17]: 76% (active) | growth inhibition ([14]; at 50.0 µM): 68.7% | growth inhibition ([15]; at 1.2 µM): -2% | growth inhibition ([15]; at 3.7 µM): -2% | growth inhibition ([15]; at 11.0 µM): 4% | growth inhibition ([15]; at 33.0 µM): 45% | growth inhibition ([15]; at 100.0 µM): 92% (active)
